According to PubChem BioAssay (NCATS):
Records with an inconclusive call do not appear. Active and inactive are the calls of the source. Calls follow the shape of the dose curve; as a rule, active = well fitted curve in the direction sought with a large enough effect; inconclusive = small, poorly fitted or top-dose-only effect, or another doubt; inactive = no such curve, though single readings can be large; an effect the other way counts as inactive or inconclusive.

Legend:
[1] = qHTS of pediatric cancer cell lines to identify multiple opportunities for drug repurposing: Primary screen for OHS-50 cells (AID 1347103); also: nearly all actives have a fitted effect of over 40% in size; also: potency is read from the fitted curve at half-maximal effect
In short: (§1)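 Cells (500-1,000/well) rested 5 h, then received compounds for 48 h; metabolically active cells were measured by CellTiter-Glo luminescence. Final concentrations spanned up to 46 µM (MIPE, 11-point) or 0.59 nM-46 µM (NPC, 8-point) in primary screens, 11-point in follow-ups.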

[2] = qHTS of pediatric cancer cell lines to identify multiple opportunities for drug repurposing: Primary screen for RD cells (AID 1347104); also: nearly all actives have a fitted effect of over 55% in size; also: potency is read from the fitted curve at half-maximal effect
In short: (§2)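 Plated cells (500-1,000 per well, growth media) were allowed to settle for 5 hours, treated with compound dilutions for 48 hours, then lysed with CellTiter-Glo for 15 min at room temperature before luminescence reading.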

[3] = qHTS of pediatric cancer cell lines to identify multiple opportunities for drug repurposing: Primary screen for MG 63 (6-TG R) cells (AID 1347105); also: nearly all actives have a fitted effect of over 50% in size; also: potency is read from the fitted curve at half-maximal effect
Excerpt: Drug repurposing or repositioning has been offered as a strategy for drug development in oncology programs. This approach has special potential for childhood cancers and other rare or orphan diseases, where the expected return on new drug development has been a disincentive to pharmaceuticals. […] In this project we exploit the poly-pharmacology of drugs to discover new indications via phenotypic screening of a panel of 19 well-characterized cell lines derived from solid tumors seen in children and adolescents. […] We employed a titration-based paradigm (quantitative high-throughput screening or qHTS), where all compounds were tested at multiple concentrations for their effect on cell viability. […] We screened the NIH Chemical Genomics Center (NCGC) Pharmaceutical Collection (NPC) and Mechanism Interrogation Plate (MIPE) small molecule collections of approved and investigational compounds against these cell lines; and measured metabolically active cells after 48 hours of compound treatment as a proxy for cell viability. […] Assay Submitter: Nathalia J. Martinez, National Center for Advancing Translational Sciences, National Institutes of Health, Rockville, MD, USA; email: natalia.martinez@nih.gov Shen, M et al. Quantitative high-throughput phenotypic screening of pediatric cancer cell lines identifies multiple opportunities for drug repurposing. […]

[4] = qHTS of pediatric cancer cell lines to identify multiple opportunities for drug repurposing: Primary screen for control Hh wild type fibroblast cells (AID 1347106);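 also: series mostly up to about 46 µM; a drop in luminescence marks cytotoxicity and a rise apparent proliferation; nearly all actives have a fitted effect of over 55% in size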
In short: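 Cells (500-1,000/well) in growth media were settled 5 h at 37 degrees C, then given compounds for 48 h. Viability was read as CellTiter-Glo luminescence. Primary runs used MIPE at 11 points (0.78 nM-46 µM) and NPC at 8 points (0.59 nM-46 µM); follow-ups used 11 points.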

[5] = qHTS of pediatric cancer cell lines to identify multiple opportunities for drug repurposing: Primary screen for Rh30 cells (AID 1347107); also: nearly all actives have a fitted effect of over 75% in size; also: potency is read from the fitted curve at half-maximal effect
In short: as §1

[6] = qHTS of pediatric cancer cell lines to identify multiple opportunities for drug repurposing: Primary screen for Rh41 cells (AID 1347108); also: nearly all actives have a fitted effect of over 70% in size; also: potency is read from the fitted curve at half-maximal effect
In short: as §2

[7] = qHTS of pediatric cancer cell lines to identify multiple opportunities for drug repurposing: Confirmatory screen for NB1643 cells (AID 1347109); settings: NB1643 neuroblastoma cell viability; also: potency is read from the fitted curve at half-maximal effect; nearly all actives have a fitted effect of over 45% in size
In short: as §1

[8] = qHTS of pediatric cancer cell lines to identify multiple opportunities for drug repurposing: Confirmatory screen for A673 cells (AID 1347110); settings: A673 Ewing sarcoma cell viability;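 also: potency is read from the fitted curve at half-maximal effect; cells exposed to compound for 48 h before the viability read; nearly all actives have a fitted effect of over 65% in size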
In short: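 A673 cells seeded at 500-1,000 cells/well, rested 5 h, then dosed; primary MIPE 11-point (0.78 nM to 46 µM), NPC (0.59 nM to 46 µM); confirmatory 11-point. CellTiter-Glo luminescence after 48 h.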

[9] = qHTS of pediatric cancer cell lines to identify multiple opportunities for drug repurposing: Confirmatory screen for SK-N-MC cells (AID 1347111); settings: SK-N-MC cell viability;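 also: potency is read from the fitted curve at half-maximal effect; cells exposed to compound for 48 h before the readout; nearly all actives have a fitted effect of over 70% in size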
In short: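 Seed 500-1,000 cells/well; rest 5 h at 37 degrees C. Pin-transfer compounds, 11-point titration. Incubate 48 h. Add CellTiter-Glo, 15 min RT, read luminescence.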

[10] = qHTS of pediatric cancer cell lines to identify multiple opportunities for drug repurposing: Confirmatory screen for BT-12 cells (AID 1347112); settings: BT-12 rhabdoid tumor cells, viability; also: potency is read from the fitted curve at half-maximal effect; nearly all actives have a fitted effect of over 55% in size
In short: as §1

| SMILES | Potency [1] | Potency [2] | Potency [3] | outcome [4] | Potency [5] | Potency [6] | Potency [7] | Potency [8] | Potency [9] | Potency [10] |
| --- | --- | --- | --- | --- | --- | --- | --- | --- | --- | --- |
| CCCSP(=O)(OCC)SCCC | inactive | inactive | inactive | inactive | inactive | inactive |  |  |  |  |
| C[CH2][Hg][S]c1ccccc1C(=O)O | 3890 nM (active) | 4730 nM (active) | 2660 nM (active) | inactive | 2660 nM (active) | 2370 nM (active) | 2930 nM (active) | 7370 nM (active) | 2930 nM (active) | 6570 nM (active) |
